Hits are enriched below; roughly 10% of the tested compounds scored in any of these assays.
HP1b chromo inh: HP1-beta chromodomain-methylated histone interaction inhibition; P83916; AlphaScreen HP1-beta / biotin-H3K9me3 peptide binding; Potency, µM (doses to about 114 µM), for the others: at the top dose activity change, negative = inhibition, actives largely listed as inhibitors; 0.56% of 390,000 active; AID 540317; further: nearly all actives have a fitted effect of over 70% in size
Target sequence (P83916 whole entry, looked up): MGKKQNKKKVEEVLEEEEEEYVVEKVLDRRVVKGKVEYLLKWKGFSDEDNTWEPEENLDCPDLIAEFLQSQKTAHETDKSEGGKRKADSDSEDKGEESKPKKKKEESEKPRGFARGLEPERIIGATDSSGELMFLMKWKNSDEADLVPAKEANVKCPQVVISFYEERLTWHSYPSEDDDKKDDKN
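HP1-beta protein (50 nM final) preincubated 30 min at room temperature with biotinylated H3(1-18)K9me3 peptide (50 nM) in PBS pH 7.4, 0.01% Tween-20, then compound added for 30 min. AlphaScreen streptavidin donor/nickel chelate acceptor beads (10 ug/mL final), 30 min dark, luminescence read.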
BAZ2B block: blocks human BAZ2B | Potency, µM (series often up to 114 µM), without a hit: top-dose activity change, negative = inhibition, hits mostly inhibitors | 4.4% of 360,000 active | Q9UIF8 | AID 504333 | AlphaScreen BAZ2B-H3K14Ac peptide displacement; further: on the % scale 0 is the no-effect control and ±100 the full control effect; nearly all actives have a fitted effect of over 60% in size
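AlphaScreen displacement of biotin-H3(5-23)K14Ac peptide (50 nM final) from BAZ2B (50 nM final) in PBS pH 7.4, 0.01% Tween-20; complex preformed 30 min RT, then compounds (top 110 uM) 30 min RT, beads 20 min dark.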
G9a block: G9a (human) methyltransferase inhibition. G9a H3K9 monomethylation, AlphaScreen, 2 h. Potency, µM (highest dose often 102 µM), for the others: at the highest dose activity, negative = inhibition, usual class: inhibitors. 8.8% of 350,000 active. AID 504332; further: on the % scale 0 is the no-effect control and ±100 the full control effect; nearly all actives have a fitted effect of over 75% in size
Target sequence (Q96KQ7 913-1193 limits assumed): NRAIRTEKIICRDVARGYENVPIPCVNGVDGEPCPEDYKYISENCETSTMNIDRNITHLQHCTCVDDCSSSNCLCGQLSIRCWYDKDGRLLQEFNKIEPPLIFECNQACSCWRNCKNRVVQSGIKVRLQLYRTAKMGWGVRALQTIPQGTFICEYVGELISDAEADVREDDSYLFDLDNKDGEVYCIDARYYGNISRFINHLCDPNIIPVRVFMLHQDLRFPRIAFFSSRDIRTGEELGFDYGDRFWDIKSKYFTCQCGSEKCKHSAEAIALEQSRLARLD
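AlphaScreen detection with an anti-monomethyl H3K9 antibody quantified product after a 2 h room-temperature reaction containing 500 nM biotinylated H3K9 peptide, 20 µM SAM and 20 nM enzyme, which had been preincubated 15 min with compound.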
JMJD2A Tudor: inhibitors of human JMJD2A Tudor domain; Potency, µM (titrated, usually from 114 µM), for inactives: top-dose activity change, negative = inhibition, usual class: inhibitors; O75164; AlphaScreen JMJD2A-Tudor / H3K4me3 peptide binding; 4.4% of 390,000 active; AID 504339; further: on the % scale 0 is the no-effect control and ±100 the full control effect; nearly all actives have a fitted effect of over 50% in size
GLS inh: blocks human kidney-isoform glutaminase activity. AID 624170. 0.21% of 410,000 active. GLS enzymatic activity, qHTS titration. Potency, µM (series often up to 45.5 µM), for inactives: top-dose activity change, negative = inhibition, usual class: inhibitors; further: on the % scale 0 is the no-effect control and ±100 the full control effect
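hKGA in 45 mM KH2PO4 pH 8.2, 0.02% Tween-20 with pin-transferred compounds; 1 mM L-glutamine (stock) plus glutamate oxidase/HRP/Amplex Red coupling added. Fluorescence read initially and after 30 min at RT.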
Starred values were filed as active, the others as inactive; ? = inconclusive; nt = no result shown; ! = a repeat was not active; [ ] = another dose, or the depositor's remark. The call rests on the fitted dose curve; in most records, active means well fitted curve in the direction sought with a large enough effect; inconclusive means small, poorly fitted or top-dose-only effect, or another doubt; inactive means no such curve, though single readings can be large; an effect the other way counts as inactive or inconclusive. Potency means the concentration at half of the fitted maximal effect.

SMILES | HP1b chromo inh | BAZ2B block | G9a block | JMJD2A Tudor | GLS inh
COC(=O)[C@H]1[C@H]2C[C@@H]3c4[nH]c5cc(OC)ccc5c4CCN3C[C@H]2C[C@@H](OC(=O)/C=C/c2cc(OC)c(OC)c(OC)c2)[C@@H]1OC | -22% | ? | 8.9µM* | 28µM* | 3%
Cc1cccc(N2C(=O)NC(=O)C3(Cc4cc(C)ccc4N(C)C3)C2=O)c1 (centres undefined) | 63% | -21% | 10µM* | -4%[11.4 µM] | 0%
COc1cc(CN=Cc2c(O)n(Cc3ccccc3)c(=S)[nH]c2=O)cc(OC)c1 | 34% | -8% | nt | -1% | -10%
O=C(C(=C1N(Cc2ccc(Cl)nc2)CCN1Cc1ccc(Cl)nc1)[N+](=O)[O-])C(Cl)Cl | 55% | -11% | ? | 0% | -10%
CC(C)(C)n1cccc1/C=C1\C(=O)NC(=O)N(c2ccccc2)C1=O | 31% | -10% | ? | -24% | 11%
CNc1ccc(C(=O)CC(O)CCC(C)C2OC(=O)CC(O)CC(=O)CC(O)CC(O)CC(O)CC(O)CC3(O)CC(O)C(C(=O)OC)C(CC(O[C@@H]4OC(C)C(O)C(N)C4O)/C=C/C=C/C=C/C=C/C=C/C=C/C=C/C2C)O3)cc1 (some centres undefined) | nt | nt | 7%[2.33 µM] | nt | 4%
COc1ccc(OCc2n[nH]c(=S)n2Cc2ccco2)cc1 | ? | ? | 2.8µM* | ? | ?
COc1cc(CN2CCNCC2)cc(OC)c1OC | 11% | 4% | nt | -17% | -1%
Cc1cc(C)nc(N/N=C/C2=C(O)CC(c3ccccc3)CC2=O)n1 (centres undefined) | nt | 22µM* | -13% | nt | nt
Oc1ccc2c3c1O[C@H]1[C@@H](O)C=CC4[C@@H](C2)NCC[C@@]341 (some centres undefined) | nt | nt | nt | nt | -7%
CCCNC(=O)c1cnn2c(C)c(Cc3c(C)cc(C)cc3C)c(C)nc12 | 12% | 10% | -3%[59 µM] | ? | -16%
Cc1ccccc1-c1nn2c(=O)cc(CN3CCN(C(=O)COc4ccccc4Cl)CC3)nc2s1 | 3%[57 µM] | -7% | 5%[59 µM] | -24% | -10%
Cc1ccc2c(c1)CC1(CN2C)C(=O)NC(=O)N(C(C)C)C1=O (centres undefined) | -6% | 6% | 32µM* | 6%[57.1 µM] | -8%
CCc1ccc(N2C(=O)NC(=O)C(Cc3ccc(OC)cc3OC)C2=O)cc1 (centres undefined) | 40% | -20% | ? | -10% | 51%
COC[C@H]1OC(=O)c2coc3c2[C@@]1(C)C1=C(C3=O)[C@@H]2CCC(=O)[C@@]2(C)C[C@H]1OC(C)=O | 25% | nt | 5µM* | -5% | 31%
O=C1Nc2cc(C(=O)N3CCC4(CC3)OCCO4)ccc2NC1CSCc1cccc(F)c1 (centres undefined) | nt | -22% | 7.1µM* | nt | nt
CC/C(CC(c1ccccc1)c1c(O)c2ccccc2oc1=O)=N\NC(N)=S (centres undefined) | ? | -1% | -6%[59 µM] | 3.2µM* | 10%
COc1ccc(C2SCC(=O)Nc3c2c(=O)[nH]n3C2CCCCCC2)cc1 (centres undefined) | 26% | 14% | 71µM* | -15% | -17%
COC(=O)/C=C/C(=O)N[C@@H]1CC[C@@]2(O)[C@H]3Cc4ccc(O)c5c4[C@@]2(CCN3CC2CC2)[C@H]1O5 | nt | nt | 31%[59 µM] | nt | nt
O=C1NC(=O)C(=Cc2ccc(N3CCOCC3)cc2)C(=O)N1 | 50% | -3% | 45µM* | 0% | -8%
CCOC(=O)c1ccc2c(c1)n(Cc1ccccc1)c(C)[n+]2CC | 48% | -4% | 16% | -8% | -4%
CC1(C)CC(=O)C(C=NCCN2CCN(C(=O)Cc3ccc(F)cc3)CC2)=C(O)C1 | 56% | 7% | 35µM* | -7% | -2%
CNC(=S)N(C)CCc1cc2c(c(OC)c1C=C1C(=O)NC(=O)NC1=O)OCO2 | 41% | ? | 79µM* | 0% | 0%
CCn1c(O)c(C(c2ccccn2)c2c(O)n(CC)c(=S)[nH]c2=O)c(=O)[nH]c1=S | 21% | 32µM* | ? | 4µM* | 64%
O=C1NC(=O)N(c2ccc3c(c2)OCO3)C(=O)/C1=C/c1ccc(N2CCCC2)o1 | 24% | -35% | ? | -2% | 3%
SMILES | HP1b chromo inh | BAZ2B block | G9a block | JMJD2A Tudor | GLS inh
O=C1NC(=O)C(=Cc2ccc3c(c2)OCO3)C(=O)N1 | nt | -14% | 50µM* | nt | nt
CCC(C)N1CCN(C(=O)COc2ccc3ccccc3c2)CC1 (centres undefined) | 50µM* | 18µM* | 1.8µM* | 2.8µM* | 13%
COc1ccccc1N1CCN(Cc2cc(C)c(C)cc2O)CC1 | -5% | -8% | 10%[59 µM] | -21% | -10%
O=[N+]([O-])c1cc(O)c(O)c([N+](=O)[O-])c1 | 20% | ? | 7.9µM*! | -21% | 29%
CCC(C(=O)O)C1CCC(C)C(C(C)C(O)C(C)C(=O)C(CC)C2OC3(C=CC(O)[C@@]4(CC[C@](C)(C5CC[C@@](O)(CC)C(C)O5)O4)O3)C(C)CC2C)O1 (some centres undefined) | nt | nt | 1%[2.33 µM] | nt | ?
COC(=O)C1=C(c2cccc(OC)c2OC)C[C@@H]2CC[C@H]1N2C(=O)N1CCC(C)CC1 | 14% | nt | nt | -26% | -6%
CN(C)CCc1c[nH]c2cccc(OP(=O)(O)O)c12 | nt | nt | nt | nt | 12%[99.4 µM]
Cn1c(=O)c2c(-c3ccccc3)n3c(c2n(C)c1=O)C(c1cc(Cl)ccc1O)Nc1ccccc1-3 (centres undefined) | 17% | -22% | ? | -25% | 1%
C[C@]12C/C(=C/O)C(=O)C[C@@H]1CC[C@@H]1[C@@H]2CC[C@@]2(C)[C@H]1CC[C@]2(C)O | nt | nt | 18µM* | nt | -7%
COc1cc([C@@H]2c3cc4c(c(O)c3C[C@H]3COC(=O)[C@@H]32)OCO4)cc(OC)c1OC | 25% | nt | nt | -26% | nt
Cn1c(=O)n(C)c2cc(CNCCc3ccccc3)ccc21 | 46% | -33% | -1%[59 µM] | -3% | -9%
COC(=O)C1=C(c2ccc(-c3ccccc3)c(F)c2)C[C@@H]2CC[C@H]1N2C(=O)N1CCOCC1 | 30% | -31% | 7%[2.33 µM] | -25% | -1%
CC1(C)OC(c2ccccc2)=C/C(=C/C=C2C(=O)NC(=O)NC2=O)O1 | -4% | -37% | 35µM* | -31% | -22%
CN(C(=O)CSc1nc2ccc(NC(=O)COc3ccc(Cl)cc3)cc2s1)c1ccccc1 | 39% | -4% | 7%[59 µM] | -8% | 6%
CCOc1cc(-c2ccc(N)c(OCC)c2)ccc1N | 8.9µM* | 14µM* | ? | ? | ?
CN(C)c1cccc2c(C#N)ccc(N(C)C)c12 | ? | -19% | 45µM* | ? | -13%
C/C(CC(c1ccccc1)c1c(O)c2ccccc2oc1=O)=N\Nc1ccc([N+](=O)[O-])cc1[N+](=O)[O-] (centres undefined) | ? | 35µM* | 14µM* | 35µM* | 19%
CCOc1ccc(Cl)cc1CNCCc1ccc(F)cc1 | 43% | -18% | -5% | 0% | -1%
NC1CC1c1ccccc1 (centres undefined) | nt | nt | 36%[59 µM] | nt | nt
C=CCC1(C(C)CCC)C(=O)NC(=O)NC1=O (centres undefined) | nt | nt | nt | nt | -12%[99.4 µM]
NC1=C(Br)C(=O)c2ccccc2C1=O | -10% | ? | 50µM* | -35% | 24%
COc1ccc(CCNC(=O)CCS(=O)(=O)c2ccc3c(c2)oc(=O)n3C)cc1OC | 64% | -17% | 64% | -9% | 8%
OCCN(Cc1ccccc1)Cc1cccc(F)c1 | ? | 45µM* | 7.1µM* | 7.1µM* | 7%
CCCCCCC(C)(C)c1cc(OC)c2c(c1)OC(C)(C)[C@@H]1CC=C(C)C[C@@H]21 | nt | nt | 15%[59 µM] | nt | nt
Cc1ccccc1-c1nc(CN2C(=O)CN=C(c3ccccc3)c3ccccc32)c(C)o1 | -28% | ? | ? | ? | 4%
O=C1NC(=O)C(=Cc2coc3ccc(O)cc3c2=O)C(=O)N1 | 13% | ? | nt | -18% | 34%
CC1=C2CC3C(CC=C4C[C@@H](O)CC[C@@]43C)[C@@H]2CC[C@]12O[C@@H]1C[C@H](C)CN[C@H]1[C@H]2C (some centres undefined) | nt | nt | -8%[59 µM] | nt | nt
